Screens: PubChem, several laboratories
An excerpt weighted towards active compounds, which were near 5.3% of everything screened.
Measles CPE – compounds protecting cells from measles virus cytopathic effect, primary screen, measles RdRp inhibitor project, single point, MLSMR library, absorbance; Measles virus-infected cells, CPE protection; protection (pct of control), % at 4 µM; 1.5% of 140,000 active; AID 841, 2007; in the data active = protection mostly above about 24%, no sharp cut-off; inactive = mostly below about 26%
PostGolgi yeast – phenotypic screen on post-Golgi transport, primary screen; post-Golgi transport phenotypic cell assay; inhibition, % at 10 µM; 0.9% of 98,000 active; AID 739, 2007;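 note: yeast cells grown in 1536-well plates; yeast grown about 18 h at 30C before absorbance read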
MT1-MMP txn act – MT1-MMP promoter reporter activation – cell-based, luciferase luminescence, primary screen; HT1080 MT1-MMP promoter luciferase reporter, overnight; stronger effect = higher value; activation factor at 10 µM; 0.16% of 86,000 active;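 active = activation factor of at least 2 for MT1-MMP transcription at 10 µM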
PostGolgi ctrl – growth inhibition of yeast control strain, primary screen, counter-screen for post-Golgi transport modulator project. efflux-deficient yeast background strain, growth absorbance A615, 16 h. inhibition, % at 10 µM. 5% of 98,000 active
Active calls of the source: *; nt = no result given. Cut-off read from the data, not from the text of the source, unless noted: active = inhibition above about 30%; inactive = the rest.

SMILES	Measles CPE	PostGolgi yeast	MT1-MMP txn act	PostGolgi ctrl
COc1ccccc1OCc1nnc(SCC(=O)c2cc(Cl)ccc2OC)o1	7.7	9.8	1	32.0*
N#C/C(=C\c1cccs1)C(=O)NCC1CCCO1 (configuration not stated)	46.0	16.8	nt	4.4
COc1ccccc1C/C(N)=N/O	16.0	nt	nt	nt
COc1cc(OC)cc(C(=O)N2CCC(C(=O)Nc3ccc4c(c3)OCCO4)CC2)c1	4.0	nt	nt	nt
COC(=O)CNC(=O)CNC(=O)c1nn(-c2ccc(OC)c(Cl)c2)c(=O)c2ccccc12	4.9	14.2	nt	35.1*
COc1ccccc1NC(=O)CNc1ccc(F)c(Cl)c1	19.0	nt	nt	nt
COC(=O)[C@@]1(Cc2ccccc2)[C@H]2c3cc(C(=O)N4CCCC4)n(Cc4ccccc4)c3C[C@H]2CN1C(=O)c1ccccc1	nt	nt	1.2	nt
Cc1nn(CCCC(=O)Nc2sc3c(c2C#N)CCC3)c(C)c1[N+](=O)[O-]	8.4	1.3	nt	4.5
COc1ccc(NS(=O)(=O)c2ccc(SC)cc2)cc1	4.2	7.2	nt	50.2*
CC1(C)CC(=O)C(C=NCCN2CCOCC2)=C(O)C1	3.6	9.4	1.1	14.1
C/C=C/C(=O)OCC(=O)Nc1cc(-c2cc(C)c(C)cc2C)nn1-c1ccccc1	9.4	nt	nt	nt
CCn1nnnc1SCC(=O)NC1CCCC1	0.8	1.4	1.1	0.3
OCCCCNCc1ccc(OCc2ccc(Cl)cc2Cl)cc1	nt	51.3*	nt	26.9
COc1ccc(C(=O)CSc2nnc(-c3ccc(C)cc3)o2)cc1	4.4	3.2	1.1	1.8
O=C(CSc1nnnn1-c1ccc(Cl)cc1)N1CCc2ccccc2C1	4.3	19.5	1.2	38.5*
Cc1cc(N2CCOCC2)n2nc(-c3cccc(F)c3)cc2n1	4.7	-0.3	1	1.4
O=S(=O)(NCc1ccccc1)c1cccs1	2.4	-8.8	nt	10.1
O=C(CSc1nnc(CNc2ccc(F)cc2)o1)N1c2ccccc2Sc2ccccc21	15.3	10.9	nt	50.1*
Cc1ccccc1/C(N)=N/OC(=O)c1cccs1	12.3	nt	nt	nt
O=C(CSc1nc(-c2ccccc2)c(-c2ccccc2)[nH]1)N1CCN(S(=O)(=O)c2ccccc2)CC1	28.1*	-0.5	1.1	3.5
COCc1cc(=O)[nH]c2cc(NC(=O)C3CC3)c(C)cc12	23.9	-10.3	nt	5.2
COc1ccc(-n2c(O)cnc2Nc2nc(C)cc(C)n2)cc1OC	7.1	-11.6	1.2	31.8*
CC(C)OCCCN1CN(S(=O)(=O)c2cccc(Cl)c2)c2nc3ccccc3nc21	15.5	-5.9	1	16.2
O=C1c2cccc3cccc(c23)C(=O)N1c1ccncc1	23.4*	nt	0.9	nt
O=C(N/N=C/c1cccc(F)c1)c1csc2c1CCCC2	9.7	-8.0	nt	50.1*
SMILES	Measles CPE	PostGolgi yeast	MT1-MMP txn act	PostGolgi ctrl
O=c1c2nnn(Cc3ccccc3)c2ncn1-c1ccccc1	6.4	-2.5	1.3	33.9*
CCn1cc(S(=O)(=O)CC(=O)NC2CCCCC2)c2ccccc21	18.8	8.7	1	41.5*
C/C(Cn1nnc2ccccc21)=N\NC(=O)c1cccc(Br)c1	6.2	nt	nt	nt
O=C(CCSc1ccc(Cl)cc1)N1CCCCCC1	30.8*	4.5	nt	13.8
O=C(NCc1cccnc1)C1CCCCN1S(=O)(=O)c1ccc(F)cc1 (configuration not stated)	19.2*	1.1	1.3	14.6
NS(=O)(=O)c1cccc(NC(=S)NC(=O)C23CC4CC(CC(C4)C2)C3)c1	44.3*	nt	nt	nt
CN(/C(=N\S(=O)(=O)c1ccccc1)C(F)(F)F)c1ccccc1	17.8	-6.8	nt	-5.8
OC(COc1ccc2ccccc2c1Br)Cn1cnc(-c2ccccc2)c1 (configuration not stated)	1.2	26.9	1	52.6*
COc1ccc(/C=C/C(=O)OCC(=O)Nc2cc(C(F)(F)F)ccc2Cl)cc1	3.3	nt	nt	nt
O=C(O)CCn1c2c(c3ccccc31)CCCC2	10.7	2.2	1.1	47.9*
COc1ccc(-c2csc(NCc3ccco3)n2)cc1	3.0	0.8	0.8	-8.6
COc1ccc(Nc2nc(N3CCCC3)nc(N3CCCC3)n2)c(OC)c1	24.2	-4.6	0.9	23.8
CCOC(=O)CSc1nc2ccccc2c(=O)n1Cc1ccco1	1.9	2.6	1.1	19.9
Cc1noc(C)c1C(=O)NCCCc1ccccc1	38.1*	-5.6	1.2	23.9
Cc1ccc(C(=O)Nc2ccc3nc(C)sc3c2)s1	59.7*	5.5	1.3	-4.4
COc1nc2ccc(C)cc2cc1-c1noc(-c2ccccc2)n1	6.2	8.1	nt	31.5*
Clc1ccc2oc3c(Cl)ncnc3c2c1	3.9	nt	nt	nt
COC(=O)CC1Oc2cc3oc4c5ccccc5oc(=O)c4c3cc2O1 (configuration not stated)	nt	nt	1.1	nt
COc1cc2c(cc1NC(=O)CN(C)Cc1nc3ccccc3c(=O)[nH]1)oc1ccccc12	4.3	-5.6	1.2	58.9*
OC(CN(c1ccccc1)c1ccccc1)Cn1cnc2ccccc21 (configuration not stated)	2.6	-0.9	1	31.9*
Cc1ccc(C)n1-c1ccc(C(=O)NN)cc1	20.1	nt	nt	nt
O=C(Oc1ccc(N(Cc2cccs2)C2=NS(=O)(=O)c3ccccc32)cc1)c1ccccc1F	27.9*	-5.9	1.1	-5.0
COc1cccc(C(=O)OCC(=O)Nc2ccccc2N2CCOCC2)c1	5.6	3.7	1.1	38.5*
C/C(=N\NC(=O)c1ccccc1-n1cccc1)C1CC1	2.1	nt	nt	nt
CCC(=O)c1ccc(N2CCN(C(=O)c3ccc(Br)cc3)CC2)c(F)c1	17.3	61.5*	1.1	24.8
SMILES	Measles CPE	PostGolgi yeast	MT1-MMP txn act	PostGolgi ctrl
Cc1c(C)[n+](=O)c(-c2ccco2)c(C)n1[O-]	15.1	-0.8	1.2	30.9*
Cc1c(N=Cc2ccco2)c(=O)n(-c2ccccc2)n1C	8.2	12.4	1.1	0.6
N#CCSc1nc(N)c(C#N)c(C2CCCCC2)c1C#N	6.9	18.0	1	50.8*
CCOc1ccc(S(=O)(=O)Nc2ccc(Cl)cn2)c(C)c1C	4.8	-14.5	1.2	-3.0
COCCCNC(=O)c1cccc(C(=O)NCCCOC)c1	23.1*	-2.3	1	41.4*
COC(=O)[C@@]1(Cc2ccccc2)[C@H]2c3cc(C(=O)N(C)C)n(Cc4ccccn4)c3C[C@H]2CN1C(=O)c1ccccc1	nt	nt	1.1	nt
